Assay results: the supplement of paper PMC10849652
Of roughly 8,800 targets only a part is listed; those with a hit were picked by preference. About 0.5% of all pairs of compound and target were hits.

Key:
Assay in all cases: log2 fold change, soluble protein after heating vs DMSO (PISA); higher = thermal stabilisation; K562 lysate, 10 uM; active = over 0.2 and 3.5 SD of the protein, either way, in both replicates (recomputed)
[1] = compound: C=CC(=O)N1CCC[C@@H](n2nc(-c3ccc(Oc4ccccc4)cc3)c3c(N)ncnc32)C1 [ibrutinib]
In short: (§1)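 A 30 min treatment with 10 μM compound was applied to crude K562 extract at 1 mg/mL protein in PBS pH 7.4 with 1 mM MgCl2. Heating for 3 min spanned 48°C-58°C, after which aliquots were pooled, adjusted to 0.5% NP-40 at 4°C and spun at 21,000xg for 90 min. TMTpro 16plex LC-MS/MS of the supernatant, with channel sums equalised, gave values recorded as log-two fold change in thermal stability against solvent controls, from duplicates.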

[2] = compound: CC(=O)c1cnc2ccc(-c3cc(Cl)c(O)c(Cl)c3)nc2c1N[C@H]1CC[C@H](CN(C)C)CC1
In short: as §1

[3] = compound: CC(C)(C)Cn1c(N)nc2ccc(-c3[nH]c(C(C)(C)C)nc3-c3ccc(F)cc3)nc21 [ralimetinib]
In short: as §1

[4] = compound: CC(C)(O)CC(=O)NCCn1ccc2ncnc(Nc3ccc(Oc4cccc(C(F)(F)F)c4)c(Cl)c3)c21
In short: as §1

[5] = compound: CC(C)C1=C2N=C(C=C(N2N=C1)NCC3=CC=CC=C3)NCCCCCCN
In short: as §1

[6] = compound: CC1=C(C(CC(=O)N1)C2=CC=C(C=C2)C(F)(F)F)C(=O)NC3=C(C=C4C(=C3)C=NN4)F
In short: as §1

[7] = compound: CC1=C(C2=C(C=C1)C(=O)C3=CC=CC=C3N2CCCN)C
In short: as §1

[8] = compound: CC1=C(C=C(C=C1)NC(=O)C2=CC(=CC=C2)C(C)(C)C#N)NC3=CC4=C(C=C3)N=CN(C4=O)C
In short: as §1

[9] = compound: CC1=C(C=C(C=C1)NC(=O)C2=CC(=CC=C2)N(C)C)NC(=O)C3=CC=C(C=C3)O
In short: as §1

[10] = compound: CC1=CC=C(C=C1)SC2=C3C=C(SC3=CN=C2)C(=O)N
In short: as §1

[11] = compound: CCCS(=O)(=O)Nc1ccc(F)c(C(=O)c2c[nH]c3ncc(-c4ccc(Cl)cc4)cc23)c1F [vemurafenib]
In short: as §1

[12] = compound: CCCS(=O)(=O)Nc1ccc(F)c(C(=O)c2c[nH]c3ncc(Cl)cc23)c1F
In short: as §1

[13] = compound: CCN(CCCOc1ccc2c(Nc3cc(CC(=O)Nc4cccc(F)c4)[nH]n3)ncnc2c1)CCOP(=O)(O)O [barasertib]
In short: as §1

[14] = compound: CC[C@@H]1C(=O)N(C)c2cnc(Nc3ccc(C(=O)NC4CCN(C)CC4)cc3OC)nc2N1C1CCCC1
In short: as §1

[15] = compound: CC[C@@H]1C(=O)N(C)c2cnc(Nc3ccc(C(=O)N[C@H]4CC[C@H](N5CCN(CC6CC6)CC5)CC4)cc3OC)nc2N1C(C)C [volasertib]
In short: as §1

[16] = compound: CCn1c(C(=O)N(C2CC2)C2CC2)cc2c3c(ncn3C)c(Nc3cc(C)n(C)n3)nc21
In short: as §1

[17] = compound: CCn1cc(-c2ccnc3[nH]c(-c4cccc(CN(C)C)c4)cc23)c(-c2ccc(NC(=O)N(C)C)cc2)n1
In short: as §1

[18] = compound: CN1CCC(CNc2ccc3ncc(-c4cccc(OC(F)(F)F)c4)n3n2)CC1
In short: as §1

[19] = compound: CN1CCN(CCOc2cc(OC3CCOCC3)c3c(Nc4c(Cl)ccc5c4OCO5)ncnc3c2)CC1 [saracatinib]
In short: as §1

[20] = compound: CN1CCN(c2nc(C3=C(c4c[nH]c5ccccc45)C(=O)NC3=O)c3ccccc3n2)CC1 [sotrastaurin]
In short: as §1

Measured: log2 fold change

ELF2 (UniProt Q15723)
Sequence of UniProt Q15723 (Q15723 whole entry, looked up): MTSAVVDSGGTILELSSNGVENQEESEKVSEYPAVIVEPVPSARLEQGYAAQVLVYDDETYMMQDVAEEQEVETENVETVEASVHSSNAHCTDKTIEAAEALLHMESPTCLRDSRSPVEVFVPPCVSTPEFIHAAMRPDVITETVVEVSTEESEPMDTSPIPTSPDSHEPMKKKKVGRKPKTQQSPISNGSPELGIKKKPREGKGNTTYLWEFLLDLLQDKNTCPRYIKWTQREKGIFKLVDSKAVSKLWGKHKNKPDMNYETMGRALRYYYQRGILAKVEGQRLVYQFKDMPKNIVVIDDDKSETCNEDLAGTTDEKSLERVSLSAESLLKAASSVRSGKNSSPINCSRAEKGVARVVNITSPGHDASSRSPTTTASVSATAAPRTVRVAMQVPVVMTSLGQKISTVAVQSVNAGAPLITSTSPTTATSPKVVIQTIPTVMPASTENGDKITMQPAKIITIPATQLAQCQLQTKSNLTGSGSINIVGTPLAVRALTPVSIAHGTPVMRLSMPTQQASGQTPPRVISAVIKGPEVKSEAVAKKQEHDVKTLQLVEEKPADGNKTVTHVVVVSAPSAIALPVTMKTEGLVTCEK
inactive: [1] 0.07 | [2] 0.116 | [3] 0.013 | [4] -0.038 | [5] 0.006 | [6] -0.017 | [7] -0.066 | [8] 0.035 | [9] 0.022 | [10] -0.028 | [11] -0.022 | [12] -0.056 | [13] -0.123 | [14] 0.005 | [15] 0.042 | [16] 0.031 | [17] 0.086 | [18] -0.078 | [19] -0.023 | [20] -0.004

EGLN1 (UniProt Q9GZT9)
Sequence of UniProt Q9GZT9 (Q9GZT9 whole entry, looked up): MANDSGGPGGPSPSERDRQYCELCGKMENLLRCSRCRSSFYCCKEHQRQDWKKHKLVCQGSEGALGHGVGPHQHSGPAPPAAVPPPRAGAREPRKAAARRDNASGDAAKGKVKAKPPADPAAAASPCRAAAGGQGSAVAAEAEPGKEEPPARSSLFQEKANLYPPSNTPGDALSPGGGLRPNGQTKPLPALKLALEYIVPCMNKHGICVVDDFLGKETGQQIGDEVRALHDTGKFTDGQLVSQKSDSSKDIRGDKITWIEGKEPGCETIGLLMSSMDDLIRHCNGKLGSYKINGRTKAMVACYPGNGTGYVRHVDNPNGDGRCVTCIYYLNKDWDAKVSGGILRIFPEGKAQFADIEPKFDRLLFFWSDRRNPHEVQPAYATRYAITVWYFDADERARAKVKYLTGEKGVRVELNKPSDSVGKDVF
inactive: [1] -0.041 | [2] 0.007 | [3] 0.01 | [4] 0.072 | [5] 0.029 | [6] 0.013 | [7] -0.029 | [8] 0.013 | [9] 0.029 | [10] 0.038 | [11] -0.052 | [12] -0.041 | [13] -0.025 | [14] -0.078 | [15] -0.076 | [16] 0.007 | [17] 0.019 | [18] -0.001 | [19] 0.029 | [20] 0.034

FBXO9 (UniProt Q9UK97)
Sequence of UniProt Q9UK97 (Q9UK97 whole entry, looked up): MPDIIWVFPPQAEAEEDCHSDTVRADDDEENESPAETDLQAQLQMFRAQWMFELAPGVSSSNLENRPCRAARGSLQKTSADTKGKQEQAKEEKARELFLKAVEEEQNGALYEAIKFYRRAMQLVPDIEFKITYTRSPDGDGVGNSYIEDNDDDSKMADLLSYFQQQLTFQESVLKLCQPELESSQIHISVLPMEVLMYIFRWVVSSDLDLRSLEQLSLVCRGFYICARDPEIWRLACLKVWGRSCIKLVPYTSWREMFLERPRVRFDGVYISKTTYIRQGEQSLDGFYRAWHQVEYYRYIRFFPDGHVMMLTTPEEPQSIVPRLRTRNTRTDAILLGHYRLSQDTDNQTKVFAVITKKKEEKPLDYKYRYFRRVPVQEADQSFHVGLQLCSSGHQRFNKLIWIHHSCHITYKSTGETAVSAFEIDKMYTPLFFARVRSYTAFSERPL
inactive: [1] 0.006 | [2] -0.014 | [3] -0.046 | [4] 0.077 | [5] -0.09 | [6] 0.009 | [7] 0.019 | [8] 0.017 | [9] 0.047 | [10] 0.026 | [11] -0.025 | [12] 0.007 | [13] 0.116 | [14] 0.135 | [15] -0.012 | [16] -0.015 | [17] 0.049 | [18] -0.083 | [19] -0.013 | [20] 0.021

GEMIN2 (UniProt O14893)
Sequence of UniProt O14893 (O14893 whole entry, looked up): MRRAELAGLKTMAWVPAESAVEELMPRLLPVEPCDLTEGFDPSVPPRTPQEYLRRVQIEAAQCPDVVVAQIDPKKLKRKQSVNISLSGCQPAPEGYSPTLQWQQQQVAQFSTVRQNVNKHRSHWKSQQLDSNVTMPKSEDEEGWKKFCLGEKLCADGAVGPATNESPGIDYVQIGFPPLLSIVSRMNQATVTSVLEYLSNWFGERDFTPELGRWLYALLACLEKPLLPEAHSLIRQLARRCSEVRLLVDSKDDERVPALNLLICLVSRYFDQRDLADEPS
inactive: [1] -0.044 | [2] 0.016 | [3] 0 | [4] -0.11 | [5] 0.033 | [6] -0.014 | [7] -0.025 | [8] -0.045 | [9] 0.006 | [10] 0.026 | [11] 0.061 | [12] -0.017 | [13] 0.052 | [14] 0.033 | [15] 0.009 | [16] 0.011 | [17] -0.052 | [18] 0.029 | [19] 0.025 | [20] -0.045

GIPC3 (UniProt Q8TF64)
Sequence of UniProt Q8TF64 (Q8TF64 whole entry, looked up): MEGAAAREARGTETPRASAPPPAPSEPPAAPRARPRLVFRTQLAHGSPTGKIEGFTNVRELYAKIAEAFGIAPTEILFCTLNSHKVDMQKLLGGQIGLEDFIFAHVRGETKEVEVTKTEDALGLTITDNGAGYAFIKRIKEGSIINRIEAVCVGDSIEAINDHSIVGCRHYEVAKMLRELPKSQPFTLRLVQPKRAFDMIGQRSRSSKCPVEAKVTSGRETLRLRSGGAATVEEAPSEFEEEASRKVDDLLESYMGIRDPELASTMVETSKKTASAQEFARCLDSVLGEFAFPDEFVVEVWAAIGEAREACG
inactive: [1] -0.021 | [2] -0.078 | [3] -0.019 | [4] -0.011 | [5] 0.022 | [6] 0.282 | [7] -0.019 | [8] 0.185 | [9] -0.033 | [10] -0.13 | [12] -0.119 | [13] 0.055 | [14] -0.15 | [15] -0.041 | [16] -0.045 | [17] -0.01 | [18] 0.144 | [19] 0.029 | [20] 0.006

FDX2 (UniProt Q6P4F2)
Sequence of UniProt Q6P4F2 (Q6P4F2 whole entry, looked up): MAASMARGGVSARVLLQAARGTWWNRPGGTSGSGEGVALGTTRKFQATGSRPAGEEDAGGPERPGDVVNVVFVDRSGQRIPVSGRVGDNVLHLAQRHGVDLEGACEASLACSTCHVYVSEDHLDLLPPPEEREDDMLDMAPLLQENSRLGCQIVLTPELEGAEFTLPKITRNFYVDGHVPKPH
inactive: [1] 0.056 | [2] -0.025 | [3] -0.047 | [4] -0.194 | [5] -0.039 | [6] 0.01 | [7] -0.018 | [8] 0.015 | [9] 0.05 | [10] 0.006 | [11] 0.022 | [12] -0.011 | [13] 0.166 | [14] 0.069 | [15] 0.038 | [16] -0.047 | [17] -0.264 | [18] -0.003 | [19] -0.122 | [20] -0.027

GATAD2A isoform 3 (UniProt Q86YP4)
Sequence of UniProt Q86YP4 (Q86YP4 whole entry, looked up): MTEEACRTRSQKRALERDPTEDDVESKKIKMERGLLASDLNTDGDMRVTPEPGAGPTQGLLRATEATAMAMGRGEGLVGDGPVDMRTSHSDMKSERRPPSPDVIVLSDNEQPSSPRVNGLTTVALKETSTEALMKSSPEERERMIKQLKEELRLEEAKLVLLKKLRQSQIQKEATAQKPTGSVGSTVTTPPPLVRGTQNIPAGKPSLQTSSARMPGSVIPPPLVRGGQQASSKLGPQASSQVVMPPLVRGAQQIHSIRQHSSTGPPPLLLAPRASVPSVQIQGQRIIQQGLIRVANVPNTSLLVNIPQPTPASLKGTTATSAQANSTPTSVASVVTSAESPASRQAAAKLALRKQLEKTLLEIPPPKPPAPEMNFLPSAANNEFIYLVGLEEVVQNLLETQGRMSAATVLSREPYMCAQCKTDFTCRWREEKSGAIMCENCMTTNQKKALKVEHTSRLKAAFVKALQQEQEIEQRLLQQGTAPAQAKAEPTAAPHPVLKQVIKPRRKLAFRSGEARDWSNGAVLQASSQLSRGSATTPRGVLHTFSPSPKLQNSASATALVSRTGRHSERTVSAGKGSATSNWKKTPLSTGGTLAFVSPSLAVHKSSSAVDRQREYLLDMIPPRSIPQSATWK
inactive: [1] 0.017 | [2] 0.008 | [3] 0.023 | [4] 0.01 | [5] 0.012 | [6] -0.004 | [7] 0.005 | [8] 0.01 | [9] 0.016 | [10] -0.005 | [11] -0.014 | [12] 0.019 | [13] 0.008 | [14] 0.012 | [15] -0.014 | [16] -0.004 | [17] -0.058 | [18] 0.022 | [19] 0.022 | [20] -0.002
